Hit rate of the full screen: of about 69,000 compounds, about 8,600 (12%) showed an effect of 50% or more. Only a selection was taken, and strong results are over-represented in it overall.
The compounds below were run on Plasmodium berghei (assay: Screen against P. berghei liver stage (PbLuc), transformed with Luciferase, at 10uM). Conditions: tested at 10 uM.
Format: functional, HepG2

| SMILES | INHIBITION |
| --- | --- |
| CCOc1c(F)cccc1C(=O)N(CC)C(C)c1ccncc1 (centres undefined) | 31.2% |
| COc1cc(F)ccc1-c1cnc(N)cn1 | 61.5% |
| CC(C)c1noc(CN2CCOCC2C)n1 (centres undefined) | 17.5% |
| O=C(c1c[nH]c(=O)[nH]1)N1CCc2ccccc21 | 90.7% |
| CCC(CN1CCOCC1)NC(=O)Cc1c(C)[nH]c2cc(C)cc(C)c12 (centres undefined) | 6.32% |
| Cc1ccc(C(=O)N2CCN3C[C@H](Oc4cccc(F)c4)C[C@H]3C2)cn1 | 0.804% |
| CNC(=O)c1cccc(NC(=O)c2ccnc(N(C)C)c2)c1C | 53.9% |
| Cc1ncnc2c1CCN(Cc1ccc3c(c1)OCO3)CC2 | 41.8% |
| Oc1cccc(CN2C[C@@H]3CC[C@H]2CN(Cc2ccc(F)cc2)C3)c1 | 39.5% |
| CNS(=O)(=O)c1cccc(C(C)NCc2ccncc2)c1 (centres undefined) | 32.9% |
| CCC(Cn1ccnc1)n1cnc2c(C)csc2c1=O (centres undefined) | 14.9% |
| CCCc1nc(N2CCCC(CCOC)C2)c2cnn(C)c2n1 (centres undefined) | 40.6% |
| Cc1nc(CN2CCCC2c2ccsc2)nc2ccccc12 (centres undefined) | 53.8% |
| Cc1cc(NC(=O)CCn2nc(C)c3ccccc32)n(C(C)C)n1 | 59% |
| CCc1nc(C2CCCN2CCC(=O)N2CCc3ccccc32)no1 (centres undefined) | 46.2% |
| COc1ccc(CN(C)[C@@H]2CN(C(=O)c3ccccc3)C[C@H]2O)cc1 | 25.6% |
| COc1ccc2c(c1)CN(Cc1ccco1)C(=O)CCN2CC(C)(C)O | 51.7% |

| SMILES | INHIBITION |
| --- | --- |
| CN1CCN([C@@H]2CCN(CC3CCOC3)[C@H]2Cc2cnn(C)c2)CC1 (some centres undefined) | -10.5% |
| CCS(=O)(=O)N(C)CCCNCc1c(C)nn(C)c1N(C)C | 19.15% |
| COc1ncccc1C(=O)N1CCC2(CC1)CC(OC)CO2 (centres undefined) | 25.8% |
| Cc1cc(C)n(CC2CCCCN2C(=O)c2ccc3c(c2)OCO3)n1 (centres undefined) | 5.97% |
| CNc1cc(N2CCCC2CNCc2ccc(C)o2)ncn1 (centres undefined) | -0.448% |
| O=C1CC[C@@H]2[C@@H](CCN2S(=O)(=O)C2CC2)N1CC1CC1 | 49.4% |
| Cc1cc(C)n(C2CN(CC(=O)NC(C3CC3)C3CC3)C2)n1 | 17.4% |
| Cc1ccc2c(c1)CN(C(=O)C1CCCCC1)C(CN(C)C)CO2 (centres undefined) | 60.3% |
| CN(C)C(=O)CCCn1ccc(NC(=O)NCc2cccc(F)c2)n1 | 13.8% |
| Cc1ccc(O)c(CNC2CCc3nc(C(C)C)nn3C2)n1 (centres undefined) | 15.8% |
| CN(Cc1ccccc1)CC(O)Cn1cnc2sccc2c1=O (centres undefined) | 10.675% |
| Cc1cnc(N2C[C@@H]3CN(C4CCOC4)CCC[C@]3(C(=O)O)C2)nc1 (some centres undefined) | 24.9% |
| Cc1cccc(CN2CC[C@H]3[C@H]2CCN3C(=O)c2cnn(C)c2)n1 | -0.554% |
| CN(CC1(CO)CCCC1)c1nc2c(c(=O)[nH]1)Cc1ccccc1OC2 | 71.2% |
| CC(CN1CC[C@@H]2CCCC[C@@H]2C1)n1cnc2ccccc21 (some centres undefined) | 3.58% |
| Cc1cccnc1C(=O)N1C[C@@H]2CC[C@H](Oc3cccc(F)c3)[C@@H]2C1 | 20.8% |
| O=C(Cn1cnc2ccsc2c1=O)NCCCc1nnc2ccccn12 | 34.3% |
